In PubChem BioAssay (NCI):
This is part of a sample that, as a whole, favours compounds with a hit. Of some 83,000 tested, about 20% had one in any assay.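 96-well plates, one dose, 48 hours. Percent growth reported; active if below 10.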 A number with no mark means an inactive call. Activity calls are given as the source filed them.

Experiments:
Test in all cases: NCI-60 one-dose screen, 48 h (100 = growth as untreated, 0 = no growth, -100 = all killed)
Details in all cases: 10 µM unless noted
DU-145 prostate = system: DU-145 prostate
K-562 leukemia = system: K-562 leukemia
MALME-3M melanoma = system: MALME-3M melanoma
MDA-MB-231 breast = system: MDA-MB-231 breast
RXF 393 renal = system: RXF 393 renal
SF-268 CNS = system: SF-268 CNS
SF-295 CNS = system: SF-295 CNS
SF-539 CNS = system: SF-539 CNS
UACC-257 melanoma = system: UACC-257 melanoma
M14 melanoma = system: M14 melanoma
HCT-15 colon = system: HCT-15 colon
HT29 colon = system: HT29 colon
SNB-75 CNS = system: SNB-75 CNS
SNB-19 CNS = system: SNB-19 CNS
PC-3 prostate = system: PC-3 prostate
SK-MEL-5 melanoma = system: SK-MEL-5 melanoma
UACC-62 melanoma = system: UACC-62 melanoma
LOX IMVI melanoma = system: LOX IMVI melanoma
SK-MEL-28 melanoma = system: SK-MEL-28 melanoma
U251 CNS = system: U251 CNS

| SMILES | growth (DU-145 prostate) | growth (K-562 leukemia) | growth (MALME-3M melanoma) | growth (MDA-MB-231 breast) | growth (RXF 393 renal) | growth (SF-268 CNS) | growth (SF-295 CNS) | growth (SF-539 CNS) | growth (UACC-257 melanoma) | growth (M14 melanoma) | growth (HCT-15 colon) | growth (HT29 colon) | growth (SNB-75 CNS) | growth (SNB-19 CNS) | growth (PC-3 prostate) | growth (SK-MEL-5 melanoma) | growth (UACC-62 melanoma) | growth (LOX IMVI melanoma) | growth (SK-MEL-28 melanoma) | growth (U251 CNS) |
| --- | --- | --- | --- | --- | --- | --- | --- | --- | --- | --- | --- | --- | --- | --- | --- | --- | --- | --- | --- | --- |
| CC/C(=N\Nc1nc2ccccc2n1C)c1ccccn1 | 11.8% | 8.28% (active) | 9.46% (active) | 20.8% | 2.73% (active) | 3.39% (active) | -19.8% (active) | -6.18% (active) | -0.857% (active) | -19% (active) | 18.5% | 21.2% | 19.5% | 18.8% | 26.5% | -50.7% (active) | -13.9% (active) | -15% (active) | 16.2% |  |
| COc1ccc(-c2nc(SCC(C)C)nc(Nc3ccc([N+](=O)[O-])cc3)c2C#N)cc1 | 107% | 93% | 98% | 94.6% | 107% | 93.2% | 84.3% | 99.8% | 85.2% | 103% | 101% | 97.1% | 88.1% | 88.4% | 92.6% | 96.3% | 99% | 91.7% | 107% |  |
| N#Cc1c2ncccc2c2nnc3cc(Cl)c(Cl)cc3n12 | 89.2% | 91% | 79.6% | 67% | 116% | 90.6% | 105% | 97.1% | 95.3% | 100% | 82.9% | 95.2% | 67.1% | 101% |  | 92.4% | 90.8% | 97.4% | 80.9% | 90.6% |
| CCOC(=O)c1sc(NS(=O)(=O)c2ccccc2)nc1C | 145% | 144% | 120% | 107% | 114% | 114% | 133% | 101% | 110% | 107% | 115% | 124% | 97.9% | 107% |  | 99.3% | 103% | 105% | 123% | 109% |
| CCOC(=O)c1c(C)oc2ncnc(Nc3ccc(NC(=O)Nc4cccc(Cl)c4)cc3)c12 | 70.8% | 67.7% | 81.4% | -18.7% (active) | 63.6% | 86.4% | 79.6% | 16.6% | 84% | 48.6% | 59% | 37.1% | 70.6% | 84.7% | 41.2% | 53% | 69.1% | 64.1% | 61.8% |  |
| Oc1ccc([S+](c2ccc(O)cc2)c2ccc(O)cc2)cc1 | 120% | 94.7% | 106% | 117% | 94.6% | 114% | 96% | 98.9% | 98.4% | 105% | 97.4% | 108% | 92.5% | 99.7% | 97.9% | 100% | 101% | 107% | 105% |  |
| CCCNC(=O)Oc1ccc(/C(=C(/C)Cc2ccc(OC)cc2)c2ccc(OCCN3CCCCC3)cc2)cc1 | 97% | 50.8% | 112% | 79.5% | 88.7% | 81.8% | 102% | 94% | 93.7% | 85.6% | 50.2% | 28.9% | 63.6% | 94.1% | 77% | 78.2% | 97.5% | 84.8% | 100% |  |
| COc1cc(-c2nn(-c3ccc(NC(=O)Nc4ccc(Cl)c(C(F)(F)F)c4)cc3)cc2-c2ccncc2)ccc1Cl | 34% | 13.2% | 12.1% | 7.76% (active) | -30.2% (active) | 21.7% | -7.8% (active) | 14.7% | -3.17% (active) | 1.7% (active) | 9.82% (active) | -24.4% (active) | -0.838% (active) | 30.5% |  | -58.2% (active) | 6.01% (active) | 11.7% | 18.2% | -3.64% (active) |
| COc1ccccc1CNCCCN1C(=O)c2ccc3c4c(ccc(c24)C1=O)C(=O)N(CCCNCc1ccccc1OC)C3=O | -81.4% (active) | -44.2% (active) | -73.6% (active) | -13.1% (active) | -93.9% (active) | -64.4% (active) | -56.3% (active) | -70.7% (active) | -97.9% (active) | -61.9% (active) | -69.2% (active) | -59.5% (active) | -95.7% (active) | -68.8% (active) | -59.9% (active) | -100% (active) | -72.5% (active) | -63.1% (active) | -90.6% (active) |  |
| COC(=O)[C@@H]1[C@H](O)[C@H](C)[C@H](O)[C@H](C)/C=C\C=C(C)C(=O)Nc2c(C)c(OC(C)=O)c3c(c2O)C(=O)C(C)=C2OCOC(=C23)C(C)=C[C@@](C)(O)[C@H](O)[C@@H](C)[C@H]1OC(C)=O | 144% | 145% | 131% | 125% | 106% | 108% | 118% | 101% | 106% | 107% | 118% | 110% | 86.6% | 113% |  | 103% | 113% | 104% | 138% | 111% |
| CCCCCCCCC1OC1CCCCCCCC(=O)O (configuration not stated) | 116% | 116% | 90.1% | 94.6% | 101% | 107% | 97.4% | 93.5% | 95.3% | 105% | 96.6% | 118% | 92.9% | 101% | 89.9% | 98% | 88.5% | 109% | 110% |  |
| CC(=O)Nc1nc(C)c(C(=O)N/N=C/N2CCOCC2)s1 | 109% | 174% | 114% | 109% | 119% | 103% | 110% | 105% | 118% | 113% | 105% | 107% | 101% | 104% |  | 112% | 98.4% | 106% | 111% | 101% |
| Oc1ccccc1/C=N/N=C\c1ccccc1Cl | 99.5% | 77.1% | 103% | 72.6% | 97.3% | 91.9% | 98.7% | 105% | 104% | 91% | 95.5% | 97.5% | 86.7% | 91.5% | 88.1% |  | 92.1% | 86.2% | 105% | 93.4% |
